A selection: hits, their analogues and other compounds. The true share with any hit is near 1.3%.
IL-2 act: qHTS of IL-2 Activators; IL-2 activation reporter assay, cell-based qHTS; stimulated with anti-CD3/CD4/CD28 beads; in transgenic mouse T cells; activation, % (series mostly up to about 46 µM); hit rate 0.065% among 360,000; in the data active = activation above about 50%; inconclusive = mostly about 30% to 49%; note: 0% is about no effect
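Unstimulated transgenic mouse T cells, 750 per well, received compound and, after 60 minutes, anti-CD3/anti-CD4 bead plus anti-CD28 stimulation. EGFP and DsRed were quantified after 18 hours.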
PKM2 act: qHTS Assay for Activators of Human Muscle isoform 2 Pyruvate Kinase; Pyruvate kinase PKM (Homo sapiens), P14618; purified PKM2, Kinase-Glo ATP luminescence, activation; response scale: 0% is enzyme alone, no compound; Potency, µM (doses to about 57.5 µM), inactives show at the highest dose activation, most hits filed as activators; hit rate 0.34% among 260,000; note: potency is the fitted concentration of half-maximal effect; % is set by controls: 0 for no effect and ±100 for the full control effect; nearly all actives have a fitted effect of over 55% in size
Target sequence (P14618 whole entry, looked up, canonical isoform): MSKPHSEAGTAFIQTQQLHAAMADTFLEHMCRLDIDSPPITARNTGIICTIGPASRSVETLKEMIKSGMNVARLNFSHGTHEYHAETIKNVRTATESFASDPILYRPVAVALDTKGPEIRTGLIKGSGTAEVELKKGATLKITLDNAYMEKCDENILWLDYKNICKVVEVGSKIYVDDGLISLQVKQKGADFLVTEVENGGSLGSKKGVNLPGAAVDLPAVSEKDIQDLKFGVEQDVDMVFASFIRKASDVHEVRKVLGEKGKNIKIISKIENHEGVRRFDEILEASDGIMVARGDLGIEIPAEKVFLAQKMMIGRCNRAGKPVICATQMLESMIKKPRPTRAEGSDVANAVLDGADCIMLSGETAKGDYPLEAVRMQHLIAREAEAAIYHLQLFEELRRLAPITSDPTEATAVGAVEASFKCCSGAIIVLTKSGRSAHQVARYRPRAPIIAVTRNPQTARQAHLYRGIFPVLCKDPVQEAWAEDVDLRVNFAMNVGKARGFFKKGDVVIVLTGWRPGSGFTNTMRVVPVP
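Purified hPK-M2 (>95% pure) converted ADP (0.1 mM final) to ATP with 0.5 mM PEP in 50 mM imidazole pH7.2, KCl, MgCl2, Tween 20, BSA; 1 h at room temperature. ATP detected by Kinase-Glo luminescence.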
Integrin act MD: qHTS for Activators of Integrin-Mediated Alleviation for Muscular Dystrophy. alpha7betagal myoblasts, beta-gal FDG fluorescence, 48 h. Potency, µM (titrated, usually from 38.3 µM), for inactives: at the top dose activation, actives largely listed as activators. hit rate 0.064% among 350,000. AID 624291, 2012;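 note: potency is the fitted concentration of half-maximal effect; 100% = response of the positive control SU9516; nearly all actives have a fitted effect of over 60% in size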
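alpha7betagal+/- myoblasts (passage 13, 250/well) treated 48 h at 37C with compounds at 1:260 dilution of DMSO stock. Lysed, then beta-galactosidase activity read as FDG fluorescence (ex 480/em 540) after 30 min, with pre-read for autofluorescence.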
BRCA1 expr up: qHTS Assay to Identify Small Molecule Activators of BRCA1 Expression. hit rate 1.1% among 380,000. Potency, µM (top dose mostly 46.1 µM), for the others: top-dose activation, actives largely listed as activators. MCF7-BRCA1-FFLuc reporter, luminescence, 48 h; response scale: scaled: vehicle 0%, 10 µM genistein 100%; note: potency is the fitted concentration of half-maximal effect; nearly all actives have a fitted effect of over 80% in size
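Cells: MCF7-BRCA1-FFLuc, 2000/well. Exposure: 48 h, 37 °C, 5% CO2. Read: luminescence, 15 min post-substrate. Controls: genistein 10 microM (maximal activation), DMSO (neutral).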
Apoferritin bind: qHTS Assay for Identification of Novel General Anesthetics; Potency, µM (series often up to 77.5 µM), inactives show at the highest dose activity change, negative = displacement, most hits filed as inhibitors; Ferritin light chain (Equus caballus), P02791; apoferritin/1-aminoanthracene competitive binding, fluorescence; AID 485281, 2010; hit rate 0.074% among 350,000; note: potency is the fitted concentration of half-maximal effect; % is set by controls: 0 for no effect and ±100 for the full control effect; nearly all actives have a fitted effect of over 20% in size
Target sequence (P02791 2-175 limits assumed): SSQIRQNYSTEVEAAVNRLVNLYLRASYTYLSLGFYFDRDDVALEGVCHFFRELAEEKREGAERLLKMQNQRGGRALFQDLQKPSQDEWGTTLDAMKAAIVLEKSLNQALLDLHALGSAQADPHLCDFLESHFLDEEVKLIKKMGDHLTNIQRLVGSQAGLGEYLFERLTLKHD
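Read-out: endpoint 1-AMA fluorescence, excitation 380 nm and emission 535 nm, after compounds sit 10 min at room temperature with 10 uM horse-spleen apoferritin in 50% saturated 1-AMA/PBS. Values come from four-parameter Hill fits.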
* = called active by the depositor; ? = inconclusive; . = no result given; [ ] = dose if it differs, or a comment. Unless noted, calls come from the whole dose curve; as a rule, active = well fitted curve in the direction sought with a large enough effect; inconclusive = small, poorly fitted or top-dose-only effect, or another doubt; inactive = no such curve, though single readings can be large; an effect the other way counts as inactive or inconclusive.

SMILES | IL-2 act | PKM2 act | Integrin act MD | BRCA1 expr up | Apoferritin bind
CCn1ccc(C(=O)Nc2ccccc2Cl)n1 | -0.4 | -3.6% | 0.0% | 3.16µM* | -8.4%
CC(C)COc1cccc(C(=O)Nc2ccc(-c3nc4ncccc4o3)cc2)c1 | . | . | . | . | 1.2%
CCN(CC)c1ccc(/C=C(/C#N)C(=O)NCc2ccccc2)o1 | 29.5 | 5.5% | 12.9% | 10µM* | ?
Cc1cccc(N2C(=O)N(CC(=O)C(C)(C)C)c3ccccc3S2(=O)=O)c1C | . | . | . | 4.7% | 3.5%
O=C1CC(c2ccc3c(c2)OCCO3)Oc2ccccc21 (stereo not given) | -0.5 | 1.2%[0.46 µM] | 13.8% | 11.2µM* | ?
C=CCNC(=O)CCc1nnc(C2(c3ccc(Cl)cc3)CCC2)o1 | -0.3 | 4.9% | ? | 12.6µM* | -5.9%
Cn1cccc1C(=O)OCC(=O)N1CCc2ccccc2C1 | 3.4 | . | 15.5% | ? | .
CO[C@@H]1COC(=O)[C@H]2CCCN2C(=O)[C@@H](C)COC(=O)C/C=C\[C@H]1C | . | . | . | . | 4.0%[15.3 µM]
Cc1cc(C(C)(C)CC(C)(C)C)ccc1OCCOCC[N+](C)(C)Cc1ccccc1 | -0.7 | . | . | -38.9% | 31.6µM*
Cc1ccc(OCc2csc(N)n2)cc1 | 0.3 | -3.8% | 10.2% | 5.01µM* | -23.5%
COc1ccc2c(c1)c1nc3ccccc3nc1n2Cc1ccc(OC(C)C)c(OC)c1 | -0.2 | -1.1% | 2.5% | -28.3% | -7.6%
CSc1nsc(SCC(=O)Nc2ccc(NC(C)=O)cc2)n1 | -2.0 | -1.2% | 1.9% | 3.7% | -9.3%
CN1CCc2nc(SCC(=O)Nc3cccc(F)c3)c(C#N)c(-c3cccs3)c2C1 | -1.2 | 17.8µM* | 18.2% | -6.0% | ?
CC(=O)NC(Cc1ccc([N+](=O)[O-])cc1)C(=O)NCC(N)C(=O)c1ccccc1 (stereo not given) | . | . | . | -40.9% | .
COc1ccc(CNC(=O)c2cc3c(=O)n4ccccc4nc3n(Cc3cccnc3)c2=N)cc1 | 94.5* | -6.9% | -31.5%[7.66 µM] | -3.3% | -6.8%
O=C(CCCc1ccncc1)c1ccccc1 | 0.5 | . | 17.1% | 3.98µM* | .
O=C(CNC(=O)c1cccs1)OCC(=O)c1ccc2ccccc2c1 | -2.2 | 0.2% | 4.1% | 8.3% | 14.1µM*
O=C1NN(c2ccc(Cl)cc2)C(=O)/C1=C\c1ccc(-c2cccc(C(=O)O)c2)o1 | 0.8 | -1.0% | -6.0% | 8.91µM* | 1.5%
Cc1cc(C)c(NC(=O)CSc2nc(C)cc(C)c2C#N)c(C)c1 | . | . | . | 2.2% | -15.6%
O=C(NCC(=O)N1CCN(Cc2ccccc2)CC1)c1cccs1 | 0.8 | . | -4.3% | 10µM* | .
CCN1CCN(Cc2ccccc2NC(=O)Nc2ccc(C)cc2)CC1 | -0.4 | -7.1% | -3.7% | 6.31µM* | -0.2%
CC(=O)c1sc(N/N=C\c2ccc(Br)cc2)nc1C | 17.0 | 3.8% | -32.5% | 3.55µM* | 3.7%
CC1(C)Cc2c(cnn2-c2cccc(F)c2)C(NC(=O)CCc2cnccn2)C1 (stereo not given) | -0.2 | . | 3.16µM* | 2.9% | -6.5%
N#Cc1nc(N2CCCCC2)nc(N2CCCCC2)n1 | . | . | . | -0.5% | .
COc1ccc(S(=O)(=O)NCCc2cn3ccsc3n2)cc1OC | . | . | . | . | -3.8%
SMILES | IL-2 act | PKM2 act | Integrin act MD | BRCA1 expr up | Apoferritin bind
COc1ccc(C(=S)N2CCN(c3ccccc3Cl)CC2)cc1OC | -2.6 | -9.1% | 4.7% | -6.3% | 6.2%
O=C(CN1C(=O)CCc2cc(S(=O)(=O)N3CCCCC3)ccc21)NCc1ccc(Cl)cc1 | . | . | . | -8.5% | 8.1%
Cc1cc(C)c(C#N)c(SCC(=O)Nc2nonc2N)n1 | -1.2 | 14.1µM* | -23.4% | ? | 1.2%
COc1cc(C(c2c(C)[nH][nH]c2=O)c2c(C)[nH][nH]c2=O)ccc1OCc1ccc([N+](=O)[O-])cc1 | -1.8 | 11.2% | 0.0% | 3.16µM* | ?
CCOc1cc(/C=C(\C#N)C(N)=O)cc(CSc2ccccc2)c1O | . | . | . | . | -3.8%
C/C(=N\NC(=O)c1ccccc1)c1ccc(N2CCCCC2)cc1 | -2.3 | 7.5% | -11.4% | 11.2µM* | -6.1%
CCOC(=O)c1ccc(-c2nnc(-c3ccc(Cl)cc3Cl)o2)cc1 | -0.8 | 11.3% | -0.3% | 0.891µM* | 2.7%
O=C(NCc1ccccc1)c1cnc2n(c1=O)CCS2 | -0.1 | 2.4% | -5.4% | 37.0% | -9.7%
COc1cccc(Nc2ncnc3sccc23)c1 | 1.2 | 6.8% | 0.4% | ? | -5.3%
O=C(CC(C(=O)O)n1ccnc1)c1ccc(Cl)cc1 (stereo not given) | . | . | . | -15.4% | .
Oc1ccc(Cl)cc1CNCC1CCCO1 (stereo not given) | -2.5 | 4.6% | 1.8% | -1.0% | -15.5%
c1ccc(CSc2ncnc3ccccc23)cc1 | -0.9 | 23.2% | 29.4% | 9.8% | ?
CCOC(=O)C1=C(COC(=O)c2cccc(Br)c2)NC(=O)NC1C (stereo not given) | -1.2 | . | 21.1% | 22.0% | .
COc1ccc(CCNC(=O)c2cccs2)cc1 | -1.0 | 1.5% | 17.2% | 10µM* | -12.6%
CC(=O)c1cnc(Nc2cccc(Cl)c2Cl)s1 | 0.8 | -2.0% | -2.8% | 10µM* | ?
COc1ccc(-c2cnc(C(O)c3ccccc3)[nH]2)cc1 (stereo not given) | 0.2 | . | . | 12.6µM* | .
O=C(Cn1cnc2ccccc2c1=O)c1ccc2ccccc2c1 | -0.3 | 0.3% | 11.5% | 6.31µM* | ?
CCOC(=O)c1cnc2ccc(C(=O)OC)cc2c1Nc1cccc(C(=O)O)c1 | 0.0 | -33.1% | 8.6% | 1.0% | -5.4%
O=C(NCCC1=CCCCC1)c1ccc(Br)o1 | -2.6 | -3.0% | 6.6% | 73.4% | -19.4%
CC1=CC(C)(C)N=C(Nc2ccc(C)cc2)S1 | 0.5 | -8.0% | -53.8% | 12.6µM* | ?
CC(C)C1Cc2[nH]c(=O)c(C(=O)O)cc2CO1 (stereo not given) | -1.1 | -6.2% | 9.5% | 8.91µM* | 8.0%
CCc1ccc(NS(=O)(=O)c2[nH]ncc2C(=O)OC)cc1 | . | . | . | 14.8% | 5.0%
CCN1C(=O)[C@H]2[C@H]3[C@H](O)[C@H](O)C/C(=N/O[C@@H]4O[C@@H](COC(C)=O)[C@@H](OC(C)=O)[C@@H](OC(C)=O)[C@H]4OC(C)=O)[C@H]3CC[C@@H]2C1=O | . | . | . | . | 3.2%[15.3 µM]
CC(=O)c1cnc2nc(SCc3ccccc3C)nn2c1C | -2.6 | 12.6µM* | -6.8% | 81.1% | ?

Screening results from PubChem BioAssay.
